Assay results from PubChem BioAssay AID624173 (National Center for Advancing Translational Sciences (NCATS), 2012).
Out of some 410,000 compounds screened, about 490 (0.12%) were called active. Not shown: some 1% with an inconclusive outcome. The sample as a whole holds a higher share of actives than the screen did. Values without a mark were called inactive. Calls follow the shape of the dose curve; as a rule, active = well fitted inhibition curve with a large enough effect; inconclusive = small, poorly fitted or top-dose-only effect; inactive = flat fitted curve, though single readings scatter.

molecular target: pyruvate kinase (Trypanosoma brucei) (UniProt Q57TT1); assay: qHTS of Trypanosoma Brucei Inhibitors; details: TbPYK enzyme, Kinase-Glo Plus ATP luminescence, 45 min; series mostly up to 76.8 µM; activity, negative = inhibition: at the top concentration; also: nearly all actives have a fitted effect of over 50% in size
Excerpt: Members of the Trypanosomatidae family of parasitic protozoans cause a spectrum of diseases throughout the tropical and subtropical world. Sleeping sickness, caused by two subspecies of Trypanosoma brucei, is endemic to areas of sub-Saharan Africa, while Chagas' disease, a manifestation of Trypanosoma cruzi infection, is prevalent throughout Central and South America. In addition, many species of Leishmania are responsible for a range of cutaneous and visceral diseases, causing ulcers, destructive lesions and kalaazar, a lethal infection of the viscera. These diseases cause severe public health and economic burdens on populations that are often already caught in a tragic cycle of poverty, poor nutrition and disease. Collectively, parasites of the trypanosomatid family infect 30 million people worldwide (~500 million live in endemic areas), and account for ~130K deaths annually. Existing treatments have developed little in the past 50 years, and suffer from toxicity, poor efficacy and resistance; the goal of this project is to develop lead drugs that will be suitable for entry into pre-clinical trials.
Glycolysis in axenically cultured T. cruzi, representing the intracellular pathogenic stage, is also essential for these parasites. {Engel, 1987} This project aims to discover and optimize selective inhibitors of the glycolytic enzyme pyruvate kinase (PYK) from Trypanosoma brucei, the parasite that causes sleeping sickness. […] Trypanosomatid PYKs show significant differences from their human counterparts including only 47-50% sequence identity and different allosteric and activation properties.{Callens, 1992} To this end, a qHTS was done against the MLSMR to discover inhibitors.
NIH Molecular Libraries Probe Production Network [MLPCN]
NIH Chemical Genomics Center [NCGC]
PI Name: Malcolm Walkinshaw, University of Edinburgh
2 uL of TbPYK/substrate buffer (columns 1-3, 5-48) are dispensed into Greiner white solid bottom 1536-well assay plates; column 4 receives only TEA buffer as 0x TbPYK controls. Compounds are then transferred via Kalypsys pin tool equipped with 1536-pin array (10 nL slotted pins, V&P Scientific, San Diego, CA). Following addition of compound, 2 uL of ADP (130 uM final concentration, all columns) is added to initiate the reaction. The plates are then incubated at room temperature for 45 minutes. Kinase-Glo Plus reagent is added (3 uL) and plates incubated for 10 minutes, before being transferred to a ViewLux high-throughput CCD imager (PerkinElmer) wherein single end-point measurements of luminescence are acquired using a clear filter. All reagents are diluted in an assay buffer consisting of 50 mM TEA (pH 7.2), 100 mM KCl, 10 mM MgCl2, 0.05% BSA and 0.01% Tween-20.
All screening operations will be performed on a fully integrated robotic system (Kalypsys, San Diego, CA) containing one RX-130 and two RX-90 anthropomorphic robotic arms (Staeubli, Duncan, SC). Library plates will be screened starting from the lowest and proceeding to the highest concentration. Vehicle-only plates, with DMSO being pin-transferred to columns 5-48, will be inserted uniformly at the beginning and the end of each library in order to monitor and record any shifts in the background, which can be affected by reagent dispensers or loss in enzyme activity over time. Screening data will be corrected, normalized, and concentration-effect relationships will be derived by using publicly-available curve fitting algorithms developed in-house (http://ncgc.nih.gov/pub/openhts).
% is scaled to controls: 0 for no effect and ±100 for the full control effect; potency is read from the fitted curve at half-maximal effect.

| Structure (SMILES) | activity, negative = inhibition | Potency |
| --- | --- | --- |
| O=C(c1csnn1)N1CCC2(CC1)CN(c1ncccn1)C2 | 0.632% |  |
| CN1CC(O)c2cc(N=NC(N)=O)c(O)cc21 (stereo not drawn) | -5.31% |  |
| COc1ccccc1OCCCn1c(-c2ccc(Cl)cc2)nc2ccccc2c1=O | -7.86% |  |
| COc1cccc(Nc2ncc3ncc(=O)n(C4CC4)c3n2)c1 | -1.66% |  |
| FCOC(C(F)(F)F)C(F)(F)F | 5.69% |  |
| CCOc1ccc(N2C(=O)/C(=C/c3ccc(C)o3)N(C)C2=S)cc1 |  | 28.2 µM (active) |
| CC1(C)OC2CO[C@]3(COS(N)(=O)=O)OC(C)(C)OC3C2O1 (stereo partly drawn) | -0.562% |  |
| O=S(=O)(O)C(F)(F)C(F)(F)C(F)(F)C(F)(F)F | 6.2% [at 157 µM] |  |
| CCCCC1C(=O)NC(=O)N(C2CCCCC2)C1=O (stereo not drawn) | -8.38% |  |
| NNc1nnc(Cc2ccncc2)c2ccccc12 | 5.32% |  |
| COc1cc(C[C@H](C)N)c(OC)cc1Br | -1.96% [at 157 µM] |  |
| O=C(c1ccco1)N1CCC[C@@]2(CCN(c3ccccc3)C2)C1 | 9.42% |  |
| COc1ccc(-n2c(-c3ccc(OC)c(OC)c3)n[nH]c2=S)cc1 |  | 3.98 µM (active) |
| O=c1c(-c2cc(F)cc(F)c2)nc2cnc(Oc3ccccc3)nc2n1C[C@H]1CCCO1 | -5.6% |  |
| CC1(C)OC2CC(=O)OC[C@@]23C1CC(=O)[C@]1(C)C3CC[C@@]2(C)C(c3ccoc3)OC(=O)C3O[C@@]321 (stereo partly drawn) | 4.76% |  |
| CCCN(CC)[C@@H](CC)C(=O)Nc1c(C)cccc1C | 1.91% |  |
| CCC(C)C1OC2(C=CC1C)CC1CC(C/C=C(/C)C(OC3CC(OC)C(OC4CC(OC)C(NC(C)=O)C(C)O4)C(C)O3)C(C)/C=C\C=C3\COC4C(O)C(C)=CC(C(=O)O1)C34O)O2 (stereo not drawn) | -0.993% |  |
| COc1ccc(-c2nc3cnc(OC)nc3n(Cc3ccc(F)cc3)c2=O)cc1 | -5.21% |  |
| O=C(O)[C@@H](S)[C@H](S)C(=O)O | -28.4% |  |
| O=C(Nc1cccc(C(F)(F)F)c1)c1cc(Br)cc(Br)c1O | 3.82% |  |
| CC(C)NC(=O)N1CCCC2(CCN(C(=O)c3cccn3C)CC2)C1 | -0.138% |  |
| CCCC[C@H]1C(=O)N(c2ccccc2)N(c2ccc(O)cc2)C1=O | -5.82% [at 33.2 µM] |  |

| Structure (SMILES) | activity, negative = inhibition | Potency |
| --- | --- | --- |
| Cc1c(O)cc2c(c1C)O[C@](C)(CCC[C@H](C)CCC[C@H](C)CCCC(C)C)CC2 | -8.92% |  |
| CCOc1cc(C)ccc1OCc1nnc(SCC(=O)Nc2cccc(C(=O)O)c2)n1-c1ccccc1 | -8.24% |  |
| C[C@]12CCC3[C@@H](CCC4=CC(=O)CC[C@@]43C)C1CCC2OC(=O)CCc1ccccc1 (stereo partly drawn) | -5.47% [at 157 µM] |  |
| CCOc1ccc(NS(=O)(=O)c2ccc(N)cc2)nn1 | -5.06% |  |
| CC(C)=CCN1CC[C@@]2(C)c3cc(O)ccc3C[C@H]1[C@@H]2C | -3.79% [at 157 µM] |  |
| O=C1c2c(O)cccc2[C@@H]([C@@H]2O[C@H](CO)[C@@H](O)[C@H](O)[C@H]2O)c2cc(CO)cc(O)c21 | -15.8% |  |
| Cc1cc2nc(-c3ccco3)c(Cc3cccc(F)c3)n2c(C)c1Br | -15.1% |  |
| CC(C)(O)c1ccccc1CC[C@H](SCC1(CC(=O)O)CC1)c1cccc(/C=C/c2ccc3ccc(Cl)cc3n2)c1 | 10.6% |  |
| CC(=O)OCC(=O)[C@@]1(O)CC[C@@H]2[C@H]3CCC4=CC(=O)C=C[C@]4(C)[C@]3(F)[C@@H](O)C[C@@]21C | 1.21% [at 33.2 µM] |  |
| COc1ccc(C(=O)N2CCC3(CCCN(C(c4ccccc4)c4ccccc4)C3)CC2)cc1 | -16.4% |  |
| CCn1c(C(C)C)n[nH]c1=S | -29.1% |  |
| O=C(O)CCCCC(=O)O | -3.81% |  |
| CN1CCCC(=C(c2cccs2)c2cccs2)C1 | -0.775% |  |
| Cc1ccnc(SC2CC(=O)N(c3ccccc3)C2=O)n1 (stereo not drawn) | -4.81% |  |
| CO[C@H]1C[C@@H](O[C@@H]2[C@@H](C)O[C@@H](O[C@@H]3/C(C)=C/CC4C[C@@H](C[C@]5(C=C[C@@H](C)[C@H](C6CCCCC6)O5)O4)OC(=O)[C@@H]4C=C(C)[C@@H](O)[C@H]5OC/C(=C\C=C\[C@@H]3C)[C@]54O)C[C@H]2OC)O[C@@H](C)[C@@H]1O | 19.1% |  |
| CC(O)COc1ccccc1 (stereo not drawn) | 3.14% |  |
| CCC(=O)N1CCc2cc(Br)cc(S(=O)(=O)Nc3ccc(C)cc3C)c21 | 1.76% |  |
| C=CCn1c(C)cc(C2=NNC(=NCC)SC2)c1C |  | 17.8 µM (active) |
| COc1ccc(C(=O)N2CCC[C@@]3(CCN(C(=O)NC(C)C)C3)C2)cc1 | -4.71% |  |
| CC1(C)[C@H](O[C@H]2O[C@H](C(=O)O)[C@@H](O)[C@H](O)[C@H]2O[C@@H]2O[C@H](C(=O)O)[C@@H](O)[C@H](O)[C@H]2O)CC[C@@]2(C)[C@H]1CC[C@]1(C)[C@H]2C(=O)C=C2[C@H]3C[C@@](C)(C(=O)O)CC[C@]3(C)CC[C@]21C | -2.85% |  |
| O=C(c1cccc(F)c1)N1CCC2(CCCN(Cc3ccncc3)C2)CC1 | -5.59% |  |
